NPC1 prom act: activators of NPC1 promoter. Huh7 NPC1 promoter luciferase reporter, 24 h. Potency, µM (series often up to 9.22 µM), without a hit: at the highest dose activation, usual class: activators. 320,000 tested, 2.4% active. AID 485313; further: % of control where 0% means no effect; nearly all actives have a fitted effect of over 60% in size
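Luminescence read-out of NPC1 promoter-driven luciferase in stably transfected Huh7 cells; compounds delivered in DMSO and left 24 h at 37C, 5% CO2, qHTS titration format.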
ELG1 genotox: genotoxicity induction in ELG1-luciferase HEK293T cells; AID 504466; HEK293T ELG1-luciferase reporter, luminescence, 16 h; Potency, µM (top dose mostly 46 µM), without a hit: at the top dose activity change, positive = activation, actives largely listed as activators; 330,000 tested, 1.3% active; further: % of control where 0% means no effect; nearly all actives have a fitted effect of over 60% in size
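ELG1-luciferase HEK293T cells, 2,000/well; compound pinned in; 16 hr, 37 °C, 5% CO2; ONE-Glo, 30 min RT; luminescence on CCD imager.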
FLuc counter: counter-screen for miR-21 project: firefly luciferase inhibitors or activators | Potency, µM (top dose mostly 57.5 µM), without a hit: top-dose activity change, negative = inhibition, actives largely listed as inhibitors | 360,000 tested, 6.9% active | P08659 | purified FLuc, Km substrates, luminescence inhibition;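 further: plate controls were vehicle for no effect and reference inhibitor for full effect; nearly all actives have a fitted effect of over 55% in size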
Target sequence (P08659 whole entry, looked up): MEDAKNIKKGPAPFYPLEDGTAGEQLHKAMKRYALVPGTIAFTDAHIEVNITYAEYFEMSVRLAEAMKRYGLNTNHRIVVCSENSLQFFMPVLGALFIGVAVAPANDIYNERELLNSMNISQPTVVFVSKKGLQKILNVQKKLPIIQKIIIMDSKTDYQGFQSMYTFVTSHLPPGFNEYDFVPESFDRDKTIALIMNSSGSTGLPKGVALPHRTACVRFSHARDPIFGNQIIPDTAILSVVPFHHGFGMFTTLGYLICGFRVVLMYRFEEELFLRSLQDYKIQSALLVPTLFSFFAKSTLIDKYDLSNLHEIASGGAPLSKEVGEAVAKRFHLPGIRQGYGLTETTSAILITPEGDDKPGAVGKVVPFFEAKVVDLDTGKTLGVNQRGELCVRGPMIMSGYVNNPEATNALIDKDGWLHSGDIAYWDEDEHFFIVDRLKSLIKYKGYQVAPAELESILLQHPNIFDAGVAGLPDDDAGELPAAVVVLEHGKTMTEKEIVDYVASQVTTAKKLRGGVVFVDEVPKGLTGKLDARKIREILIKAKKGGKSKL
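Purified P. pyralis luciferase, 10 nM final, with Km-level 10 uM D-luciferin and 10 uM ATP in 50 mM Tris acetate pH 7.5, 10 mM Mg acetate, 0.01% Tween-20, 0.05% BSA; 6-point qHTS titration about 60 µM downward; luminescence read.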
Rab9 promoter act: Rab9 promoter activation; Huh7 Rab9 promoter-luciferase reporter, luminescence, 24 h; Potency, µM (top dose mostly 9.22 µM), without a hit: top-dose activation, negative = inhibition, usual class: activators; 320,000 tested, 2.8% active; further: % of control where 0% means no effect; nearly all actives have a fitted effect of over 60% in size
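Cells were plated at 1500 per well in reduced-serum medium with 10% FBS and left 2 h. Compound in DMSO was then added for 24 h at 37 °C. Reporter signal was read by luminescence after 10 min with luciferase detection reagent.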
SMN2 splice up: increases expression of the SMN2 splice variant | HEK293 SMN2-luciferase splicing reporter, luminescence, 30-36 h | Potency, µM (doses to about 46.1 µM), for the others: at the top dose activity change, positive = activation, hits mostly activators | 210,000 tested, 2.8% active | AID 1458; further: % of control where 0% means no effect; nearly all actives have a fitted effect of over 55% in size
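HEK293 cells carry an SMN2 […]–luciferase reporter in which exon 7 inclusion puts luciferase in frame. Cells were plated 10-12 h before compound addition, then incubated 30-36 h at 37C. ONE-Glo luminescence was read; sodium butyrate at 4.5 mM final served as control.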
ELG1 DNA repair: blocks ELG1-dependent DNA repair in HEK293T cells; HEK293T ELG1-luciferase reporter, luminescence, 16 h; DNA damage induced by 5-fluorouridine; Potency, µM (highest dose often 46.1 µM), without a hit: top-dose activity change, negative = inhibition, actives largely listed as inhibitors; 330,000 tested, 2.3% active; AID 504467; further: on the % scale 0 is the no-effect control and ±100 the full control effect; nearly all actives have a fitted effect of over 55% in size
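HEK293T cells expressing luciferase-tagged ELG1 (2,000/well) received 5-Fluorouridine plus compound or DMSO for 16 hr at 37 °C. Luciferase was read by ONE-Glo luminescence after 30 min at room temperature.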
An asterisk follows results filed as active; ? = inconclusive; . = no result given; [ ] = remark or other dose. In the library only some 9.2% were active in any assay of this set; here they are far more common. The call rests on the fitted dose curve; in most records, active means well fitted curve in the direction sought with a large enough effect; inconclusive means small, poorly fitted or top-dose-only effect, or another doubt; inactive means no such curve, though single readings can be large; an effect the other way counts as inactive or inconclusive. Potency means the concentration at half of the fitted maximal effect.

SMILES	NPC1 prom act	ELG1 genotox	FLuc counter	Rab9 promoter act	SMN2 splice up	ELG1 DNA repair
Cc1cc(C)c2sc(NC(=O)c3ccc([N+](=O)[O-])o3)nc2c1	0.1%	1.1%	13.5µM*	9.6%	.	?
CCN1C(=C2C(=O)c3ccccc3C2=O)C=Cc2ccccc21	9.6%	?	?	8.8%	-1.9%	17.3%
O=C(C[C@H]1C/C=C\C[C@H](Cc2ccc(F)cc2)C(=O)O[C@@H](c2ccccc2)CNC1=O)NCCO	.	-0.2%	.	.	.	-23.3%
CCN1C(=O)[C@@H]2[C@@H](c3ccc(-c4ccc(Cl)c(Cl)c4)c(OC)c3)N3CCCC[C@@]3(C(=O)OC)[C@@H]2C1=O	-7.3%	1.1%	-1.5%	-2.1%	.	-1.0%
Cc1cc(C)nc(N/N=C/C(Cl)=C/c2ccccc2)n1	?	?	13.5µM*	?	-8.0%	?
CC(/C=N/NC(=O)c1ccc(Cn2cc([N+](=O)[O-])cn2)o1)=C\c1ccccc1	?	12.2%	2.39µM*	3.8%[1.84 µM]	.	?
Cc1cccc(N2CCN(Cc3nnc(-c4ccc5c(c4)OCO5)o3)CC2)c1C	.	.	-9.2%	.	-0.9%	.
CCn1cc2nc(SCc3cccc(C(F)(F)F)c3)n(Cc3ccc(C)cc3)c(=O)c2n1	.	.	-4.4%	.	.	.
Oc1ccc(Cc2nccc3cc(O)c(O)cc23)cc1O	.	.	.	.	-7.2%[9.22 µM]	.
CN(Cc1ccccc1)C(=O)c1ccco1	1.3%	3.4%	2.6%	-0.1%	.	20.4%
O=C(c1ccc2oc(CCCc3ccccc3)nc2c1)N1CCCCC1CO (stereo not drawn)	4.47µM*	?	23.9µM*	6.31µM*	.	?
CC(C)(C)c1ccc(-c2nnc(SCC(=O)O)n2N)cc1	17.0%	6.5%	10.7µM*	7.7%	3.5%	6.8%
Nc1c(N2CCN(c3ccccc3)CC2)c2ccccc2oc1=O	1.1%	-32.4%	-1.6%	8.0%	-29.5%	18.4µM*
CCCCCCn1c(CN2CCN(C(=O)c3ccco3)CC2)nc2c1c(=O)n(C)c(=O)n2C	-2.7%	-1.3%	0.3%	-1.7%	1.9%	13µM*
O=C(Nc1ccc(S(=O)(=O)N2CCCC2)cc1)c1cc(F)c(F)cc1Cl	1.3%	-6.1%	-5.0%	-2.2%	.	14.6µM*
O=c1c(-c2nc3ccccc3o2)c2oc3ccccc3n2c2ccccc12	-4.7%	-4.1%	?	-7.7%	-9.8%	5.17µM*
COc1ccc(NC(=O)CN2C(=O)COc3ccc(S(=O)(=O)N4CCCCC4)cc32)cc1Cl	.	.	-14.5%	.	.	.
Cc1ccc(-n2ncc3c(NCc4cccnc4)ncnc32)cc1C	2.24µM*	9.2µM*	4.78µM*	?	.	?
CCN1CCN(/C=N/c2nc3c(s2)CCCC3)CC1	?	0.92µM*	1.35µM*	?	-4.5%	?
COc1ccc(-c2cc(=NC(CC(C)C)C(=O)O)c3cc(C)ccc3o2)cc1 (stereo not drawn)	?	?	0.849µM*	3.5%	11.2µM*	?
Clc1ccc(-c2nc3ccccn3c2CN2CCOCC2)cc1	1.5%	5.5%	-13.0%	-7.1%	7.2%	-8.0%
Cc1ccc(C2=NNC(c3cccc(F)c3)S2)cc1 (stereo not drawn)	0.562µM*	-23.1%	0.426µM*	0.501µM*	1.58µM*	?
COc1ccc(-c2ccc(NS(=O)(=O)c3ccc(OC)c(OC)c3)cc2)nn1	.	.	5.2%	.	.	.
CCOc1cc(/C=N/NC(=O)c2nn(C)cc2Br)ccc1OCc1ccccc1	-0.8%	-0.1%	?	-3.5%	-20.2%	18.4µM*
CCc1ccc(NC(=O)CSc2nc(C)c(C(=O)Nc3ccc(Cl)cc3)c(-c3ccc(OC)cc3)c2C#N)cc1	.	.	2.2%	.	-6.9%	.
SMILES	NPC1 prom act	ELG1 genotox	FLuc counter	Rab9 promoter act	SMN2 splice up	ELG1 DNA repair
Cc1cc(Oc2ccc(=O)[nH]n2)nc(Cl)n1	1µM*	?	15.1µM*	3.16µM*	.	?
COc1ccc(Oc2ccc(N/C=C3/CCCC3=O)cc2)cc1	-2.0%	1.4%	0.3%	13.2%	-9.8%[1.84 µM]	1.6%
Cc1ccccc1NC(=O)c1ccc(F)c(S(=O)(=O)N2CCN(c3ccccc3F)CC2)c1	.	.	-9.5%	.	.	.
O=C(CSc1ccc(-c2ccccc2)nn1)c1cccs1	?	?	?	?	17.8µM*	?
COc1ccccc1CNC(=O)CS(=O)(=O)c1ccc(C)cc1	4.7%	1.4%	5.7%	13.8%	.	-17.5%
CCOC(=O)CC(=O)CSc1nc(C)cc(C)c1C#N	-2.7%	-12.0%	-16.4%	-11.4%	17.4%	12.4%
CCOc1cccc(NC(=O)C2CC(=O)N(C)C(=Nc3ccc(F)cc3)S2)c1 (stereo not drawn)	.	.	-8.2%	.	.	.
Cc1ccc(CSCc2nnc(SCC(=O)N3CCN(c4ccccc4)CC3)n2C)cc1	2.3%	-20.1%	-1.7%	1.9%	-46.3%	23.1µM*
C=CCN(CC=C)C(=O)CN1C(=O)NC(Cc2c[nH]c3ccccc23)C1=O (stereo not drawn)	-6.1%	-1.0%	-0.8%	-2.6%	.	-2.8%
CCOC(=O)Cc1csc(NC(=O)c2cc3ccccc3o2)n1	?	6.5%	10.7µM*	?	1.0%	?
CC1(C)Cc2c(C#N)c(SCC(=O)c3ccccc3)nc(N3CCOCC3)c2CO1	1.8%	-8.5%	-17.9%	1.5%	-1.0%	1.3µM*
CCn1c(SCC(=O)NCCc2ccccc2)nnc1-c1cccs1	0.2%	-1.9%	3.5%	3.1%	-10.8%	-3.1%
CCc1ccc(NC2=NCC(c3ccccc3)S2)cc1 (stereo not drawn)	?	?	7.57µM*	?	14.1µM*	?
CCN1CCN(c2ccc(NC(=O)c3ccc4c(c3)OCCO4)cc2C)CC1	2.82µM*	?	6.75µM*	1.58µM*	.	?
FC(F)Oc1ccc(/C=N/c2c(-c3ccc(OC(F)F)cc3)nc3n2CCS3)cc1	-2.4%	2.0%	9.53µM*	14.4%	?	-27.6%
COc1cccc(C(=O)Nc2c3c(nn2-c2ccc(Cl)cc2)CS(=O)(=O)C3)c1	.	.	3.5%	.	.	.
CC(C)(C)C(=O)Nc1cccc(-c2cc(-c3c(Cl)cccc3Cl)no2)c1	1.4%	-0.9%	-2.7%	-13.0%	.	8.2µM*
Cc1cccc(NC(=S)/N=C(\N)Nc2nc(C)c3ccccc3n2)c1	0.2%	-2.7%	?	-9.5%	-34.3%	-10.8%
CC12CCC(C(=O)N(CSC(=S)N/N=C\c3ccccc3O)C1=O)C2(C)C (stereo not drawn)	-9.9%	13.6%	?	-6.8%	-40.0%	?
CCNc1nc(NCC)n2c(SC(C(=O)Nc3cc(C)ccc3OC)c3ccccc3)nnc2n1 (stereo not drawn)	-2.6%	-3.9%	3.4%	-0.1%	-10.5%	23.1µM*
CCCNC(=O)c1oc2ccc3c(c2c1C)C(=O)CC(C)(C)O3	1.78µM*	?	2.39µM*	1.78µM*	12.6µM*	?
Nn1c(CSc2ccccn2)nc2ccccc2c1=O	3.98µM*	?	19µM*	?	11.2µM*	?

Compound activity deposited in PubChem BioAssay by National Center for Advancing Translational Sciences (NCATS).
